Data reported in PubChem BioAssay (Tox21).
Values joined by “and” are separate entries in the source; they are usually repeats but may differ in a detail not shown here. Identical values can stand only once. Inconclusive results are not listed. Active and inactive are the calls of the source. Calls follow the shape of the dose curve; as a rule, active = well fitted curve in the direction sought with a large enough effect in the repeat runs; inconclusive = weak or mixed curves; inactive = no such curve, though single readings can be large; an effect the other way counts as inactive or inconclusive.

Tested on: not listed separately
Assay: qHTS assay to identify small molecule agonists of the constitutive androstane receptor (CAR) signaling pathway - cell viability counter screen (AID 1224836); also: nearly all actives have a fitted effect of over 45% in size
Details: HepG2-CYP2B6-hCAR viability, CellTiter-Fluor, 23 h, PK11195 added to every well; series mostly up to 92.4 µM; viability change, negative = cytotoxic: at the top concentration
Outline: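 Counter screen multiplexed with the CAR reporter readout: HepG2 cells co-transfected with hCAR and the CYP2B6-2.2kb construct receive a 15-concentration compound series and 0.75 uM PK11195 (final), then CellTiter-Fluor fluorescence is read after 23 h.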
% is scaled to controls: 0 for no effect and ±100 for the full control effect.

| Compound | viability change, negative = cytotoxic |
| --- | --- |
| O=Cc1ccccc1 | 10.7% (inactive) |
| Cc1ccc(C)c2ccccc12 | -1.76% (inactive) |
| CCNc1nc(NC(C)C(C)C)nc(SC)n1 (configuration not stated) | 15.1% (inactive) |

Tested on: not listed separately
Assay: qHTS assay to identify small molecule antagonists of the constitutive androstane receptor (CAR) signaling pathway - cell viability counter screen (AID 1224837); also: nearly all actives have a fitted effect of over 45% in size; also: potency is read from the fitted curve at half-maximal effect
Details: HepG2-CYP2B6-hCAR viability, CellTiter-Fluor, 23 h, co-treated with 50 nM CITCO; series mostly up to 92.4 µM; activity change, negative = cytotoxicity: at the top concentration
Outline: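 Fluorescence from CellTiter-Fluor served as the viability signal. Human hepatoma HepG2 cells stably bearing hCAR and CYP2B6-2.2kb received compound plus CITCO (50 nM final) for 23 hr.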

| Compound | activity change, negative = cytotoxicity | Potency |
| --- | --- | --- |
| Brc1ccc(Oc2ccc(Br)cc2Br)c(Br)c1 | -6.92% (inactive) | – |
| CC[C@H](C)[C@H]1O[C@]2(C=C[C@@H]1C)C[C@@H]1C[C@@H](C/C=C(\C)[C@@H](O[C@H]3C[C@H](OC)[C@@H](O[C@H]4C[C@H](OC)[C@@H](NC)[C@H](C)O4)[C@H](C)O3)[C@@H](C)/C=C/C=C3\CO[C@@H]4[C@H](O)C(C)=C[C@@H](C(=O)O1)[C@]34O)O2 | – | 9.69 µM (active) |
| CSC(=O)c1c(C(F)F)nc(C(F)(F)F)c(C(=O)SC)c1CC(C)C | -9.08% (inactive) | – |
| Oc1cc(Cl)cc(Cl)c1 | -0.615% (inactive) | – |
| CNC(C)(C)Cc1ccccc1 | 5.05% [at 42.5 µM] (inactive) | – |
| CC(C)[C@@H](Nc1ccc(C(F)(F)F)cc1Cl)C(=O)OC(C#N)c1cccc(Oc2ccccc2)c1 (some centres not stated) | 2.07% (inactive) | – |
| Cc1ccc([N+](=O)[O-])[c]2c1[O][Hg]2 | – | 6.68 µM (active) |
| CC(C)N(C(=O)SC/C(Cl)=C/Cl)C(C)C | 5.5% (inactive) | – |
| C[C@]12CC[C@H]3[C@@H](CCC4=CC(=O)CC[C@@H]43)[C@@H]1CC[C@@H]2OC(=O)CCc1ccco1 | 2.98% [at 42.5 µM] (inactive) | – |
| CNC(=O)O/N=C(\C)C(C)S(C)(=O)=O (configuration not stated) | -1.09% [at 872 µM] (inactive) | – |
| CC1(C)[C@H](/C=C2\CCSC2=O)[C@@H]1C(=O)OCc1coc(Cc2ccccc2)c1 | -1.93% (inactive) | – |
| Fc1ccc(C(OCCN2CCN(CCCc3ccccc3)CC2)c2ccc(F)cc2)cc1 | – | 21.1 µM (active) |
| CN(C)c1ccc(N)cc1 | – | 53.2 µM (active) |
| CC(C)C(Nc1ccc(C(F)(F)F)cc1Cl)C(=O)OC(C#N)c1cccc(Oc2ccccc2)c1 (configuration not stated) | 9.73% (inactive) | – |
| N#CSCc1ccccc1 | -16.4% (inactive) | – |
| Cc1cccc(Cc2cnc[nH]2)c1C | -16% [at 42.5 µM] (inactive) | – |
| CN(C)C(=S)SSC(=S)N(C)C | – | 269 nM (active) and 344 nM (active) and 422 nM (active) |
| c1csc(-c2ccc(-c3cccs3)s2)c1 | -23% (inactive) | – |
| COP(=S)(NC(C)C)Oc1ccc(C)cc1[N+](=O)[O-] (configuration not stated) | -4.65% (inactive) | – |
| CCC1(CC)C(=O)N=C(O)NC1=O | 1.55% (inactive) | – |

| Compound | activity change, negative = cytotoxicity | Potency |
| --- | --- | --- |
| CC(=O)C(Cl)C(=O)N(C)C (configuration not stated) | -17.5% (inactive) | – |
| CCOC(=O)CCN(SN(C)C(=O)Oc1cccc2c1OC(C)(C)C2)C(C)C | 0.992% (inactive) | – |
| COc1nc(C)nc(NC(=O)NS(=O)(=O)c2ccccc2Cl)n1 | 2.36% (inactive) | – |
| c1ccc2nc(N3CCNCC3)ccc2c1 | -28.1% [at 42.5 µM] (inactive) | – |
| CCCCC(CC)COC(=O)OOC(C)(C)C (configuration not stated) | 2.02% (inactive) | – |
| CCOP(=S)(OCC)Oc1cc(C)nc(N(CC)CC)n1 | 2.57% (inactive) | – |
| CC1CCCC1 | -1.6% (inactive) | – |
| COc1ccc2c(c1OC)C(=O)O[C@@H]2[C@H]1c2cc3c(cc2CCN1C)OCO3 | – | 7.62 µM (active) |
| CN/C(=N\[N+](=O)[O-])NCc1cnc(Cl)s1 | 0.214% (inactive) | – |
| CCOP(=O)(Sc1ccccc1)Sc1ccccc1 | -11.9% (inactive) | – |
| CCOC(=O)Cc1ccccc1 | 10.5% (inactive) | – |
| CNC(=O)Oc1cc(C)cc(C(C)C)c1 | 5.13% (inactive) | – |
| O=c1c2ccccc2c(=O)c2c1cc(Cl)c1[nH]c3c([nH]c12)c(Cl)cc1c(=O)c2ccccc2c(=O)c13 | -11.7% (inactive) | – |
| CCOP(=S)(OCC)SC(CCl)N1C(=O)c2ccccc2C1=O (configuration not stated) | -0.577% (inactive) | – |
| ClC1=C(Cl)[C@]2(Cl)[C@H]3[C@H]([C@@H]4C=C[C@H]3C4)[C@@]1(Cl)C2(Cl)Cl | – | inactive |
| [O]=[Cr][O][Cr]=[O] | 1.18% (inactive) | – |
| O=Cc1ccccc1 | 5.94% (inactive) | – |
| Cc1ccc(C)c2ccccc12 | 2.36% (inactive) | – |
| CCNc1nc(NC(C)C(C)C)nc(SC)n1 (configuration not stated) | 3.73% (inactive) | – |

Target: Nuclear receptor subfamily 1 group I member 3 (Homo sapiens) (UniProt Q14994)
Sequence (Q14994 whole entry, looked up): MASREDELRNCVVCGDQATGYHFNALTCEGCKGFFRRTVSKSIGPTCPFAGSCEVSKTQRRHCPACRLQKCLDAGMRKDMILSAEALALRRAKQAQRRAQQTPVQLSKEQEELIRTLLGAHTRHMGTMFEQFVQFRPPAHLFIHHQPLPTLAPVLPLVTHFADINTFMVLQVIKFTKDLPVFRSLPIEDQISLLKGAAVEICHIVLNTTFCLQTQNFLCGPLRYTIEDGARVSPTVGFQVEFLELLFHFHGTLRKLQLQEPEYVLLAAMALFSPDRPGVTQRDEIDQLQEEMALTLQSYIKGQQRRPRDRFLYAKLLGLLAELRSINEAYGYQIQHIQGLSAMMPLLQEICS
Assay: qHTS assay to identify small molecule antagonists of the constitutive androstane receptor (CAR) signaling pathway (AID 1224838);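 also: HepG2 cells stably expressing hCAR with CYP2B6 luciferase reporter stimulated by CITCO; nearly all actives have a fitted effect of over 40% in size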; also: potency is read from the fitted curve at half-maximal effect
Details: HepG2-CYP2B6-hCAR luciferase, CITCO-stimulated, 24 h; series mostly up to 92.4 µM; activity, negative = inhibition: at the top concentration
Outline: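 Quantitative HTS in double-stable HepG2-CYP2B6-hCAR cells. After 4 h plating, cells get compound (15 concentrations) and CITCO at 50 nM final, incubate 24 h at 37 C, then ONE-Glo luminescence is read.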

| Compound | activity, negative = inhibition | Potency |
| --- | --- | --- |
| Brc1ccc(Oc2ccc(Br)cc2Br)c(Br)c1 | 126% (inactive) | – |
| CC[C@H](C)[C@H]1O[C@]2(C=C[C@@H]1C)C[C@@H]1C[C@@H](C/C=C(\C)[C@@H](O[C@H]3C[C@H](OC)[C@@H](O[C@H]4C[C@H](OC)[C@@H](NC)[C@H](C)O4)[C@H](C)O3)[C@@H](C)/C=C/C=C3\CO[C@@H]4[C@H](O)C(C)=C[C@@H](C(=O)O1)[C@]34O)O2 | – | 13.7 µM (active) |
| CSC(=O)c1c(C(F)F)nc(C(F)(F)F)c(C(=O)SC)c1CC(C)C | 17.9% (inactive) | – |
| Oc1cc(Cl)cc(Cl)c1 | 63.5% (inactive) | – |
| CNC(C)(C)Cc1ccccc1 | 2.39% [at 42.5 µM] (inactive) | – |
| CC(C)[C@@H](Nc1ccc(C(F)(F)F)cc1Cl)C(=O)OC(C#N)c1cccc(Oc2ccccc2)c1 (some centres not stated) | -4.71% (inactive) | – |
| Cc1ccc([N+](=O)[O-])[c]2c1[O][Hg]2 | – | 9.44 µM (active) |
| CC(C)N(C(=O)SC/C(Cl)=C/Cl)C(C)C | 33.4% (inactive) | – |
| C[C@]12CC[C@H]3[C@@H](CCC4=CC(=O)CC[C@@H]43)[C@@H]1CC[C@@H]2OC(=O)CCc1ccco1 | 22.6% [at 42.5 µM] (inactive) | – |
| CC1(C)[C@H](/C=C2\CCSC2=O)[C@@H]1C(=O)OCc1coc(Cc2ccccc2)c1 | 24.1% (inactive) | – |
| CN(C)c1ccc(N)cc1 | -118% (inactive) | – |
| CC(C)C(Nc1ccc(C(F)(F)F)cc1Cl)C(=O)OC(C#N)c1cccc(Oc2ccccc2)c1 (configuration not stated) | 26.5% (inactive) | – |
| Cc1cccc(Cc2cnc[nH]2)c1C | 21.8% [at 42.5 µM] (inactive) | – |
| CN(C)C(=S)SSC(=S)N(C)C | – | 191 nM (active) and 386 nM (active) and 473 nM (active) |
| c1csc(-c2ccc(-c3cccs3)s2)c1 | 104% (inactive) | – |
| COP(=S)(NC(C)C)Oc1ccc(C)cc1[N+](=O)[O-] (configuration not stated) | 86.1% (inactive) | – |
| CCC1(CC)C(=O)N=C(O)NC1=O | -11.7% (inactive) | – |
| CCOC(=O)CCN(SN(C)C(=O)Oc1cccc2c1OC(C)(C)C2)C(C)C | 119% (inactive) | – |

| Compound | activity, negative = inhibition | Potency |
| --- | --- | --- |
| COc1nc(C)nc(NC(=O)NS(=O)(=O)c2ccccc2Cl)n1 | -9.27% (inactive) | – |
| c1ccc2nc(N3CCNCC3)ccc2c1 | 8.32% [at 42.5 µM] (inactive) | – |
| CCCCC(CC)COC(=O)OOC(C)(C)C (configuration not stated) | -3.43% (inactive) | – |
| CCOP(=S)(OCC)Oc1cc(C)nc(N(CC)CC)n1 | 146% (inactive) | – |
| CC1CCCC1 | 34.1% (inactive) | – |
| COc1ccc2c(c1OC)C(=O)O[C@@H]2[C@H]1c2cc3c(cc2CCN1C)OCO3 | 54.8% (inactive) | – |
| CN/C(=N\[N+](=O)[O-])NCc1cnc(Cl)s1 | -2.05% (inactive) | – |
| CCOP(=O)(Sc1ccccc1)Sc1ccccc1 | 10.3% (inactive) | – |
| CCOC(=O)Cc1ccccc1 | 2.74% (inactive) | – |
| CNC(=O)Oc1cc(C)cc(C(C)C)c1 | 8.26% (inactive) | – |
| O=c1c2ccccc2c(=O)c2c1cc(Cl)c1[nH]c3c([nH]c12)c(Cl)cc1c(=O)c2ccccc2c(=O)c13 | -7.43% (inactive) | – |
| CCOP(=S)(OCC)SC(CCl)N1C(=O)c2ccccc2C1=O (configuration not stated) | -4.04% (inactive) | – |
| ClC1=C(Cl)[C@]2(Cl)[C@H]3[C@H]([C@@H]4C=C[C@H]3C4)[C@@]1(Cl)C2(Cl)Cl | – | inactive |
| [O]=[Cr][O][Cr]=[O] | -1.88% (inactive) | – |
| O=Cc1ccccc1 | -2.42% (inactive) | – |
| Cc1ccc(C)c2ccccc12 | 13.3% (inactive) | – |
| CCNc1nc(NC(C)C(C)C)nc(SC)n1 (configuration not stated) | 47.4% (inactive) | – |
